Assay [1] in a line: antimalarial activity against Dd2 strain (AID 2302;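 active means growth inhibition above 50% at the single 2 µM test dose, taken to imply half-maximal potency below 2 µM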;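 further: 0% = DMSO untreated growth and 100% = chloroquine plus artemisinin killed control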). The settings on record: P. falciparum Dd2 in RBCs, LDH growth readout, 72 h; at 2 µM; active compounds read high.
Assay [2] is described as follows: human hepatoma cell viability loss – ATP luminescence, cytotoxicity control for P. falciparum antimalarial project, primary screen (AID 2303;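 active means inhibition above 50%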;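 further: 0% = DMSO wells and 100% = digitonin-killed cells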). The settings on record: HepG2 viability, 24-48 h, at 10 µM, active compounds read high.
Assay [3] deals with L-lactate dehydrogenase (Plasmodium falciparum (isolate CDC / Honduras)) (UniProt Q27743). Nature of the assay: PfLDH activity inhibition – cell lysate, 3D7 strain, counter-screen for P. falciparum growth inhibition project (AID 2304).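 Further: 0% = vehicle and 100% = reference inhibitor.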 The settings on record: P. falciparum 3D7 crude extract, LDH APAD/NBT absorbance; at 2 µM; active compounds read high. In general terms: A counterscreen serves to expose hits that act by an unwanted route or on another target.

Assay [4] can be described thus: inhibition of 3D7 malaria parasite growth – strain 3D7 (AID 2306).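 Further: 0% = DMSO wells and 100% = chloroquine plus artemisinin control wells.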 The conditions noted are these: P. falciparum 3D7 erythrocytic growth, LDH absorbance, 72 h; at 2 µM; active compounds read high.
Assay [5] has as its target Calcium-dependent protein kinase 1 (Plasmodium falciparum (isolate 3D7)) (UniProt P62344). Nature of the assay: PfCDPK1 kinase inhibitors, biochemical, TCAMS library (AID 1159585; cut-off not given, nearly all actives have IC50 up to about 0.98 µM;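 further: inhibitors leave more ATP so luminescence rises with inhibition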). The conditions noted are these: recombinant PfCDPK1, Kinase-Glo ATP depletion luminescence.
Assay [6] has as its target Plasmodium falciparum protein kinase 6 (PK6, PF3D7_1337100) (UniProt Q8IDW1). Nature of the assay: PfPK6 kinase inhibitors, biochemical, TCAMS library (AID 1159586). The conditions noted are these: recombinant PfPK6, Kinase-Glo ATP depletion luminescence. In general terms: Kinase-Glo measures the ATP left after a reaction by luminescence.
For assay [7], the target named is Protein kinase 7 (PK7), Plasmodium falciparum 3D7 (PF3D7_0213400) (UniProt Q7YTF7). Nature of the assay: inhibition of Plasmodium PK7 catalytic activity – biochemical, TCAMS antimalarial set, Kinase-Glo luminescence (AID 1159587). The settings on record: recombinant PfPK7, Kinase-Glo ATP depletion luminescence.
Assay [8] deals with Calcium-dependent protein kinase 4 (Plasmodium falciparum (isolate 3D7)) (UniProt Q8IBS5). Nature of the assay: PfCDPK4 kinase inhibitors, biochemical, TCAMS library (AID 1159588; cut-off not given, nearly all actives have IC50 up to about 0.91 µM). The settings on record: recombinant PfCDPK4, Kinase-Glo ATP depletion luminescence.

A number with no mark means an inactive call. For some of these results: Measured potencies and affinities stand elsewhere. Active and inactive are the calls of the source. Unless noted, how the calls were made is not given here.

Protein kinase 7 (PK7), Plasmodium falciparum 3D7 (PF3D7_0213400), sequence (Q7YTF7 1-343): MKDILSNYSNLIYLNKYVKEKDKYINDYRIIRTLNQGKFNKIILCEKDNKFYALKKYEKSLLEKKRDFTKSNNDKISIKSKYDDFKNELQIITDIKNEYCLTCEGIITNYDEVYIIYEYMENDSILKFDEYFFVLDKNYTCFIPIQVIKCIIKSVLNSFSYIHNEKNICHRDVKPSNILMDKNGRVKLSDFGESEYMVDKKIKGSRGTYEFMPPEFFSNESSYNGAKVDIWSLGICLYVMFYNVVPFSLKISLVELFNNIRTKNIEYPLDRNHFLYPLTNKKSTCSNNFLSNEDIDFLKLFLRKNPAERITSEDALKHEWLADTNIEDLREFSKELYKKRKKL
Calcium-dependent protein kinase 4 (Plasmodium falciparum (isolate 3D7)), sequence (Q8IBS5 whole entry, looked up): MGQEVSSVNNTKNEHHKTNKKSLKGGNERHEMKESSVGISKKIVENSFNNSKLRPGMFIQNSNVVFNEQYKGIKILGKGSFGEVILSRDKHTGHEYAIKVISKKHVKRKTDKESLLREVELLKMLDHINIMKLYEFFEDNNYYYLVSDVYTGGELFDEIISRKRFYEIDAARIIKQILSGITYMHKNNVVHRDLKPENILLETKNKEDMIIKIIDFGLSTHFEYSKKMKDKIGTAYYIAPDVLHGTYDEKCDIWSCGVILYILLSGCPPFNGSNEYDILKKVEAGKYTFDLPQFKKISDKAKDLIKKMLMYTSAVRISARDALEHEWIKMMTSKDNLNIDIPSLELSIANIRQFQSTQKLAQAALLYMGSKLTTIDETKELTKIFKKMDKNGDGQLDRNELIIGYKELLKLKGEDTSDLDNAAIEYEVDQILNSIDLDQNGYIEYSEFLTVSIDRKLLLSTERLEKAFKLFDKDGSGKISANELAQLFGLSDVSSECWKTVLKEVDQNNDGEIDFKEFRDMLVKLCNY
L-lactate dehydrogenase (Plasmodium falciparum (isolate CDC / Honduras)), sequence (Q27743 whole entry, looked up): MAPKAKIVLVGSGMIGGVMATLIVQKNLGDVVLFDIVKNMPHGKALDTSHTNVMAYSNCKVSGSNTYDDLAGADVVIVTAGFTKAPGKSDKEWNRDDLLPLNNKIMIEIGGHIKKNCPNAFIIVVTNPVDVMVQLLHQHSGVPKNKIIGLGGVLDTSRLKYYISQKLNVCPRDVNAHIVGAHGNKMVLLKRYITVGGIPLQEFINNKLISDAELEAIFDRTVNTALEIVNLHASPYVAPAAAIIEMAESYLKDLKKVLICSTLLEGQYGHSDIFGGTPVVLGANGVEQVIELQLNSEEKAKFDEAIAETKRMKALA
Plasmodium falciparum protein kinase 6 (PK6, PF3D7_1337100), sequence (Q8IDW1 1-305): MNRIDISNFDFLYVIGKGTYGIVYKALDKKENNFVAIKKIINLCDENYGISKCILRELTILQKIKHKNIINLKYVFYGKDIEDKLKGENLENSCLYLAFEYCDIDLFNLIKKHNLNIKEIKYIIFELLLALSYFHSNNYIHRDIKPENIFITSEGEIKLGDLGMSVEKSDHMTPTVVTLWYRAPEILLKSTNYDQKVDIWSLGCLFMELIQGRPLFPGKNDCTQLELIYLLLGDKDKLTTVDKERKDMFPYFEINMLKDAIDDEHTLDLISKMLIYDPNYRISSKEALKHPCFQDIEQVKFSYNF
Calcium-dependent protein kinase 1 (Plasmodium falciparum (isolate 3D7)), sequence (P62344 whole entry, looked up): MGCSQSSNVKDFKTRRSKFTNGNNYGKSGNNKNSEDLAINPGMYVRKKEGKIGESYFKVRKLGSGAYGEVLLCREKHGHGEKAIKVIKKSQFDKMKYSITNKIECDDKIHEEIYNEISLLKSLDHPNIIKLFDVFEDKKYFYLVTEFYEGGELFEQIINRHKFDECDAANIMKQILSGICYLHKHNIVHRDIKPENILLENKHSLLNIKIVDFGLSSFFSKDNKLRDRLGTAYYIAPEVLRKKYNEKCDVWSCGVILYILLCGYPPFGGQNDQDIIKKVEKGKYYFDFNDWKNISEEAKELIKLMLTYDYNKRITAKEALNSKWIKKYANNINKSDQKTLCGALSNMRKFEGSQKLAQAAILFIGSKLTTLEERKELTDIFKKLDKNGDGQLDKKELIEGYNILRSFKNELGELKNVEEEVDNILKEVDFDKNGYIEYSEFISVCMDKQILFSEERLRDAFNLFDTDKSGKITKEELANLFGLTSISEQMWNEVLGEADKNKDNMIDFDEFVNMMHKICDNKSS

What is called inhibition is the drop in the measured response relative to a control, in per cent. Consider `C#CCNCc1ccc(-c2ccc(-c3nc4ccc(C(F)(F)F)cc4[nH]3)s2)cc1`, for which the growth inhibition is 28% in assay [1] and 98% (active) in assay [4]. In addition, the inhibition was 37% in assay [2] and 0% in assay [3]. Also, the outcome in assay [5], in assay [6], in assay [7] and in assay [8] was inactive.
As to `CS(=O)(=O)CCNCc1ccc(-c2ccc3c(Nc4ccc(F)cc4Cl)ccnc3c2)o1`, the growth inhibition was 98% (active) in assay [1] and 100% (active) in assay [4]. Moreover, the inhibition is 29% in assay [2] and 0% in assay [3]. The outcome in assay [5], in assay [6], in assay [7] and in assay [8] was inactive.
As to `CN1CCC(C(=O)Nc2cccc(-c3ccc(-c4nc5ccc(C(F)(F)F)cc5[nH]4)cc3)c2)CC1`, the figures for the growth inhibition in assay [1] and in assay [4] were 99% (active) and 100% (active), respectively. Further, the inhibition is 38% in assay [2] and -4% in assay [3]. The result in assay [5], in assay [6], in assay [7] and in assay [8] was inactive.
Turning to `COc1ccc(-c2cccc(CNC3CCN(C)CC3)c2)cc1S(=O)(=O)NCc1ccccc1`, the growth inhibition in assay [1] was 22%; in assay [4], 90% (active). The results for the inhibition in assay [2] and in assay [3] were 18% and -5%, respectively. Besides, the result in assay [5], in assay [6], in assay [7] and in assay [8] was inactive.
Regarding `CN1CC=C(c2csc3ccc(NC(=O)Nc4ccc(-c5ccncc5)c5ccccc45)cc23)CC1`, the growth inhibition in assay [1] was 99% (active); in assay [4], 93% (active). In addition, the inhibition in assay [2] is 20%; in assay [3] it was 1%. For the same molecule, the outcome in assay [5], in assay [6], in assay [7] and in assay [8] was inactive.
With `COc1ccc(NC(=O)c2ccc(-c3nc(-c4ccccc4)cs3)cc2)cc1N1CCN(C)CC1`, the growth inhibition in assay [1] is 13%; in assay [4], 93% (active). The results for the inhibition in assay [2] and in assay [3] were 17% and -3%, respectively. The result in assay [5], in assay [6], in assay [7] and in assay [8] was inactive.
For the molecule `CC(=O)Nc1nc(C(=O)Nc2cccc(-c3ccc(-c4nc5ccccc5[nH]4)cc3)c2)cs1`, the growth inhibition in assay [1] was 60% (active); in assay [4] it was 101% (active). The values for the inhibition in assay [2] and in assay [3] were 88% (active) and -2%, respectively. In addition, the outcome in assay [5], in assay [6], in assay [7] and in assay [8] was inactive.
With `CN1CCC[C@H]1COc1ccc(CN2CC[C@H](NC(=O)c3ccc(Cl)c(Cl)c3)C2)c2ccccc12`, the growth inhibition is 98% (active) in assay [1] and 101% (active) in assay [4]. The inhibition in assay [2] is 47%; in assay [3], -3%. In addition, the outcome in assay [5], in assay [6], in assay [7] and in assay [8] was inactive.
For the molecule `O=C(Cc1ccc(F)cc1)NC1CCN(c2ccnc3cc(Cl)ccc23)C1` (stereo not given), the growth inhibition in assay [1] is 85% (active); in assay [4] it was 99% (active). In addition, the inhibition was -1% in assay [2] and 1% in assay [3]. Besides, the outcome in assay [5], in assay [6], in assay [7] and in assay [8] was inactive.
For `CC(=O)c1ccc(NC(=O)C2c3ccccc3C(=O)N(CC(C)C)C2c2cccs2)cc1` (stereo not given), the growth inhibition is 51% (active) in assay [1] and 99% (active) in assay [4]. The results for the inhibition in assay [2] and in assay [3] were 13% and -1%, respectively. Also, the result in assay [5], in assay [6], in assay [7] and in assay [8] was inactive.
`O=C(CSc1nc2ccccc2c(=O)n1C1CC1)Nc1cc(C(F)(F)F)ccc1Cl`: the growth inhibition in assay [1] was 96% (active); in assay [4], 97% (active). Also, the inhibition in assay [2] was 5%; in assay [3], 2%. Moreover, the outcome in assay [5], in assay [6], in assay [7] and in assay [8] was inactive.
With `COC(=O)c1cc(C(O)CNC(C)CCCc2ccccc2)ccc1O` (stereo not given), the growth inhibition in assay [1] is 97% (active); in assay [4], 99% (active). The inhibition in assay [2] was 17%; in assay [3], 0%. Further, the outcome in assay [5], in assay [6], in assay [7] and in assay [8] was inactive.
Take `c1cc(CNCC2CCCO2)cc(-c2cccc(-c3nc4ccccc4[nH]3)c2)c1` (stereo not given): the growth inhibition in assay [1] was 7%; in assay [4], 100% (active). Besides, the inhibition in assay [2] is 15%; in assay [3], 3%. Further, the outcome in assay [5], in assay [6], in assay [7] and in assay [8] was inactive.
Turning to `Cc1csc2nc(-c3ccccn3)nc(Nc3ccc4ncsc4c3)c12`, the growth inhibition is 91% (active) in assay [1] and 85% (active) in assay [4]. The inhibition was -3% in assay [2] and 3% in assay [3]. The outcome in assay [5], in assay [6], in assay [7] and in assay [8] was inactive.
In the case of `CC(C)CNCc1cccc(-c2cccc(CNc3ccc4ncccc4c3)c2)c1`, the values for the growth inhibition in assay [1] and in assay [4] were 28% and 92% (active), respectively. The inhibition in assay [2] was 23%; in assay [3], 6%. For the same molecule, the outcome in assay [5], in assay [6], in assay [7] and in assay [8] was inactive.
Regarding `COc1cc(OC)cc(C(=O)Nc2cccc(-c3cn4ccc(C)cc4n3)c2)c1`, the results for the growth inhibition in assay [1] and in assay [4] were 45% and 86% (active), respectively. The inhibition in assay [2] is 4%; in assay [3], 0%. Besides, the outcome in assay [5], in assay [6], in assay [7] and in assay [8] was inactive.
Turning to `COc1ccc(Nc2nccc(N3CCC(NC(=O)Nc4ccc5c(c4)OCO5)C3)n2)cc1` (stereo not given), the growth inhibition is 57% (active) in assay [1] and 98% (active) in assay [4]. The inhibition in assay [2] is 27%; in assay [3], -2%. For the same molecule, the result in assay [5], in assay [6], in assay [7] and in assay [8] was inactive.
Regarding `O=C(Nc1ccc(Cl)cc1)c1ccc(CN2CCCN(Cc3ccc(F)cc3)CC2)cc1`, the growth inhibition was 8% in assay [1] and 91% (active) in assay [4]. Besides, the inhibition in assay [2] is 48%; in assay [3], 6%. Also, the result in assay [5], in assay [6], in assay [7] and in assay [8] was inactive.
Turning to `CC1CCC(NC(=O)c2nn(-c3ccc(Cl)cc3)c(=O)c3ccccc23)CC1` (stereo not given), the growth inhibition in assay [1] was 67% (active); in assay [4], 91% (active). Moreover, the figures for the inhibition in assay [2] and in assay [3] were 3% and -3%, respectively. The outcome in assay [5], in assay [6], in assay [7] and in assay [8] was inactive.
On to `Cc1cc(C)c(NC(=O)N[C@H]2CCN(CCCCCNC(=O)/C=C/c3ccc(Cl)c(Cl)c3)C2)c(C)c1`, for which the growth inhibition was 3% in assay [1] and 91% (active) in assay [4]. The inhibition is 12% in assay [2] and -4% in assay [3]. Besides, the outcome in assay [5], in assay [6], in assay [7] and in assay [8] was inactive.
